Experimental data as given in PubChem BioAssay (NCATS).
Inconclusive results are not listed. The source made the active and inactive calls. Unless noted, calls follow the shape of the dose curve; as a rule, active = well fitted curve in either direction with a large enough effect (not every such curve was filed as active); inconclusive = small, poorly fitted or top-dose-only effect, or another doubt; inactive = flat fitted curve, though single readings scatter.

Experiments:
[1] = target: Lysosomal acid glucosylceramidase (Homo sapiens) (UniProt P04062); test: Glucocerebrosidase-p2 (AID 348; in the data active = potency below about 10 µM; also: potency is read from the fitted curve at half-maximal effect); conditions: purified GBA, blue fluorogenic substrate, 40 min
How it was run: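 Normal human glucocerebrosidase (0.2 nM) with blue fluorogenic substrate (80 uM final) in citrate/phosphate pH 5.9 with 10mM sodium taurocholate, 0.01% tween-20; 40 min RT, NaOH/glycine stop; fluorescence Ex 365/Em 440; AC50 from a titration from 0.6 nM upwards.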

[2] = AP1 Signaling Pathway (AID 357); conditions: ME-180 AP-1-bla reporter, EGF-induced, beta-lactamase ratio, 5 h; at 7.69 µM (top of the series) unless noted;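 also: ME-180 reporter cells stimulated with EGF at its EC50 level; % is scaled to controls: 0 for no effect and ±100 for the full control effect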
How it was run: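 First, ME-180 AP-1-bla cells were cultured overnight at 37 °C in low-serum Opti-MEM. Next, titrated compounds with EC50 EGF were incubated 5 hours. Finally, CCF4 was added for 2.5 hours and the 460/530 nm ratio recorded.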

[3] = NFAT Signaling Pathway (AID 444); conditions: Jurkat NFAT-bla M1, carbachol, beta-lactamase ratio, 5 h; at 7.69 µM (top of the series) unless noted;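 also: carbachol stimulus at about its EC50 of 1 µM final; % is scaled to controls: 0 for no effect and ±100 for the full control effect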
How it was run: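 Jurkat cells carrying an NFAT-driven β-lactamase reporter and co-transfected muscarinic M1 receptor were treated with compound plus carbachol (1 uM final, an EC50 level) for 5 h at 37 °C. CCF4 loading followed for 1 h at RT; 460/530 nm ratio gave %activity.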

[4] = Stat Signaling Pathway (AID 446); conditions: ME-180 (cervical carcinoma) SIE beta-lactamase reporter, IL-6 stimulated, 5 h; at 7.69 µM (top of the series) unless noted;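 also: ME-180 cervical cancer cells given 40 pM IL-6 alongside compound; SIE-controlled beta-lactamase reporter measured as 460/530 nm FRET emission ratio; % is scaled to controls: 0 for no effect and ±100 for the full control effect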
How it was run: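 Compound effects on IL-6-induced STAT reporter activity were measured in ME-180 cells. After overnight culture, cells were co-treated with 40 pM IL-6 for 5 hrs before beta-lactamase substrate loading at room temperature.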

[5] = target: Glucocorticoid receptor (Homo sapiens) (UniProt P04150); test: GR-GFP Redistribution (AID 450;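 active = compounds whose dose series gives a full or clear partial fitted curve of increased nuclear translocation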; also: potency is read from the fitted curve at half-maximal effect); conditions: U2OS GR-GFP nuclear translocation, laser cytometry, 2 h
[6] = target: Glucocorticoid receptor (Homo sapiens) (UniProt P04150); test: GR-EFC Redistribution (AID 451; calls by dose curve; also: potency is read from the fitted curve at half-maximal effect); conditions: CHO-K1 GR-EFC translocation, beta-gal luminescence, 2 h
How it was run: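 CHO-K1 cells stably expressing nuclear-localized β-gal enzyme acceptor and GR fused C-terminally to the enzyme donor fragment; ligand-driven nuclear translocation restores β-gal by complementation. Compounds titrated up to 46 uM final, 2 h at 37 °C; luminescence read.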

[7] = target: Mitogen-activated protein kinase 10 (Mus musculus) (UniProt Q61831); test: JNK3 AlphaScreen Assay (AID 530); conditions: JNK3 lysate, c-Jun phosphorylation; series mostly up to 11.4 µM;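 also: kinase came from lysate of stimulated human HepG2 cells; signal reports phosphorylation of biotinylated GST-cJun 1-79 at Ser73 with 10 µM ATP; % is scaled to controls: 0 for no effect and ±100 for the full control effect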
How it was run: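 Phosphorylation of biotinylated GST-cJun(1-79) at Ser73 is measured by AlphaScreen proximity luminescence. Enzyme is JNK3 in HepG2 lysates activated with interleukin-1beta and tumor necrosis factor alpha; ATP is 10 uM final.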

[8] = target: 3',5'-cyclic-AMP phosphodiesterase 4B (Homo sapiens) (UniProt Q07343); test: qHTS Assay for Inhibitors of PDE-IV (AID 607; active = well fitted activation curve with a large enough effect in the main read-out, with a control signal flat, not every such curve was filed as active; also: % of control where 0% means no effect); conditions: HEK293 ACTOne CNG channel cells, membrane potential fluorescence; series mostly up to 22.9 µM
How it was run: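 ACTOne HEK293 cells carry a modified cAMP-gated CNG channel and express endogenous PDE4; plated 1000 cells/well, compounds up to 22.9 uM final. Membrane-potential dye fluorescence (ex 535/em 590) was read; parental cells received 10 uM forskolin + 100 uM RO 20-1724.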

Chain of 3',5'-cyclic-AMP phosphodiesterase 4B (Homo sapiens) (Q07343 whole entry, looked up): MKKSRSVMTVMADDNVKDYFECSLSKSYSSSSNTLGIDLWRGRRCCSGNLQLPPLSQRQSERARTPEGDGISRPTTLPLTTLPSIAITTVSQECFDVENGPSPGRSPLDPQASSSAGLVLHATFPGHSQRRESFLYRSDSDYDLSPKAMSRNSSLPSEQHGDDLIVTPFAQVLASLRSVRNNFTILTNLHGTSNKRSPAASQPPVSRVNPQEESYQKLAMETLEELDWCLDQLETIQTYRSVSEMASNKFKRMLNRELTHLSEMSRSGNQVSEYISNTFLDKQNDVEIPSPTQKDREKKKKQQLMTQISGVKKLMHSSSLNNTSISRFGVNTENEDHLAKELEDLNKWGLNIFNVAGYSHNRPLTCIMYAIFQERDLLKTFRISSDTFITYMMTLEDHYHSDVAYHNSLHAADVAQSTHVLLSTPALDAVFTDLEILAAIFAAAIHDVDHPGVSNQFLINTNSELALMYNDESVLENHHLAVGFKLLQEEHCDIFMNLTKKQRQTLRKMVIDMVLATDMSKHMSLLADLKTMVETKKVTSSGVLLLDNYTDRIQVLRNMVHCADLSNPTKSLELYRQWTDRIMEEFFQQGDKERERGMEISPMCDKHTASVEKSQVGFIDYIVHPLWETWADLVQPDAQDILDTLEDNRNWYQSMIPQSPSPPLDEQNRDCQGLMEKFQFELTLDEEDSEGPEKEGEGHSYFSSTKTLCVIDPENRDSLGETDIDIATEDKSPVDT
Chain of Lysosomal acid glucosylceramidase (Homo sapiens) (P04062 whole entry, looked up): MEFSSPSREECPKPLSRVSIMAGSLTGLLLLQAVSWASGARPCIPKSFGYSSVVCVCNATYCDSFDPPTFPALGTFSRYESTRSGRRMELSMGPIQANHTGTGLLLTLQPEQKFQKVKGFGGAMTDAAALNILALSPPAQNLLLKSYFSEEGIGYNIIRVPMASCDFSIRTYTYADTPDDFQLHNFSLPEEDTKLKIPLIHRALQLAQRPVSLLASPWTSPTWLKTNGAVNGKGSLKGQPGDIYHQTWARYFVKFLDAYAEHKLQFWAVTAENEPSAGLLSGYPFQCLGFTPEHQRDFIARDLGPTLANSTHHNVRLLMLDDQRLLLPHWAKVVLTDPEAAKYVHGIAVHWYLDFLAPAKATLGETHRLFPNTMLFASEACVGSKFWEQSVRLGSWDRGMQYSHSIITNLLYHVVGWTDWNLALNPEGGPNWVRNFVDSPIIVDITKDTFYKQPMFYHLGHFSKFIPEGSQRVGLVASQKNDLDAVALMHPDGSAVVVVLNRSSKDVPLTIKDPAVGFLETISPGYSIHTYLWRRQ
Chain of Glucocorticoid receptor (Homo sapiens) (P04150 whole entry, looked up, the tested form may be a part): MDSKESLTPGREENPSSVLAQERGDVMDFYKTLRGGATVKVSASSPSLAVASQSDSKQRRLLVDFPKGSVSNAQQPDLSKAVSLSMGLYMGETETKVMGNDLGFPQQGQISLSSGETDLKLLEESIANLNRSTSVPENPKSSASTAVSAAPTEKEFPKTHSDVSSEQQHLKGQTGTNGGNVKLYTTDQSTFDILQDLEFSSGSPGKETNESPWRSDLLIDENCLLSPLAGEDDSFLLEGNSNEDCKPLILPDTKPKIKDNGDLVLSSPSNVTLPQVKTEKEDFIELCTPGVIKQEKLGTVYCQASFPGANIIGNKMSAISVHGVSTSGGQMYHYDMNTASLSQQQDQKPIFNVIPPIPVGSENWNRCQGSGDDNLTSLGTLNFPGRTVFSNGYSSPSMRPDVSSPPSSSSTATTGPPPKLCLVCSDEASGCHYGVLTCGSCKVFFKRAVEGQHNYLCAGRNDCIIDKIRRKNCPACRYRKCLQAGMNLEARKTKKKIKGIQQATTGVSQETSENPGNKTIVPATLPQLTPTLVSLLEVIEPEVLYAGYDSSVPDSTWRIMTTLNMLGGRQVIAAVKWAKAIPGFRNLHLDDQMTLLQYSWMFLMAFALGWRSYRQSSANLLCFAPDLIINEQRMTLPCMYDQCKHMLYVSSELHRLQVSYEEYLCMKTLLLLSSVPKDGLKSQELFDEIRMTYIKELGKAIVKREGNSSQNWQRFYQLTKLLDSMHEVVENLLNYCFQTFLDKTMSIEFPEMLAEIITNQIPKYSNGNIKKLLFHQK

Nc1ccn([C@H]2O[C@H](CO)[C@@H]3[O][Sn]([c]4ccccc4)([c]4ccccc4)[O][C@H]32)c(=O)n1
inactive: Potency [1] > 11.4 µM | activity change, negative = inhibition [2] -22.1% | activity change, negative = inhibition [3] -9.06% | activity, negative = inhibition [4] -20.4% | Potency [5] > 46 µM | Potency [6] > 9.22 µM | Potency [7] | Potency [8]

NC(N)=N[C@H](CC(=O)O)c1ccccc1
inactive: Potency [1] > 11.4 µM | activity change, negative = inhibition [2] 5.91% | activity change, negative = inhibition [3] 1.32% | activity, negative = inhibition [4] 3.35% | Potency [5] > 46 µM | Potency [6] > 9.22 µM | Potency [7] | Potency [8]

O=C(O)[C@@H]1[C@@H]2O[C@H]([C@@H](Br)[C@H]2Br)[C@H]1C(=O)O
inactive: Potency [1] > 11.4 µM | activity change, negative = inhibition [2] 7.44% | activity change, negative = inhibition [3] 2.42% | activity, negative = inhibition [4] -2.12% | Potency [5] > 46 µM | Potency [6] > 9.22 µM | Potency [7] | Potency [8]

CCOc1ccc(N=NS(=O)(=O)O)cc1
inactive: Potency [1] > 11.4 µM | activity change, negative = inhibition [2] 8.26% | activity change, negative = inhibition [3] -0.735% | activity, negative = inhibition [4] 8.88% | Potency [5] > 46 µM | Potency [6] > 9.22 µM | Potency [7] | Potency [8]

CN(C)CCN1C(=O)CC[C@]2(C)C1=CC[C@@H]1[C@@H]2CC[C@]2(C)[C@H]1CC[C@]2(C)O
inactive: Potency [1] > 11.4 µM | activity change, negative = inhibition [2] 3.79% | activity change, negative = inhibition [3] -6.05% | activity, negative = inhibition [4] 6.79% | Potency [5] > 46 µM | Potency [6] > 9.22 µM | Potency [7] | Potency [8]

C[C@H](Br)C(=O)Nc1ccc(C(=O)O)c(O)c1
inactive: Potency [1] > 11.4 µM | activity change, negative = inhibition [2] 1.78% | activity change, negative = inhibition [3] -22.6% | activity, negative = inhibition [4] -4.23% | Potency [5] > 46 µM | Potency [6] > 9.22 µM | Potency [7] | Potency [8]

CN1[C@@H](c2ccccc2)CC(=NO)C[C@H]1c1ccccc1
inactive: Potency [1] > 11.4 µM | activity change, negative = inhibition [2] 0.163% | activity change, negative = inhibition [3] -20.1% | activity, negative = inhibition [4] 5.8% | Potency [5] > 46 µM | Potency [6] > 9.22 µM | Potency [7] | Potency [8]

Cc1ccn2c(CCc3nnc4cc(C)ccn34)nnc2c1
inactive: Potency [1] > 11.4 µM | activity change, negative = inhibition [2] 2.24% | activity change, negative = inhibition [3] 11% | activity, negative = inhibition [4] -6.72% | Potency [5] > 46 µM | Potency [6] > 9.22 µM | Potency [7] | Potency [8]

CC(C)CN(CC#N)CC(C)C
inactive: Potency [1] > 11.4 µM | activity change, negative = inhibition [2] 6.22% | activity change, negative = inhibition [3] 12.7% | activity, negative = inhibition [4] 5.79% | Potency [5] > 46 µM | Potency [6] > 9.22 µM | Potency [7] | Potency [8]

O=C(O)c1ccc(NCc2nc3cc4ccccc4cc3[nH]2)cc1
inactive: Potency [1] > 11.4 µM | activity change, negative = inhibition [2] -5.67% | activity change, negative = inhibition [3] 14.2% | activity, negative = inhibition [4] -2.42% | Potency [5] > 46 µM | Potency [6] > 9.22 µM | Potency [7] | Potency [8]

N#C[C@H](C(=O)O)C(c1c(Cl)cccc1Cl)[C@H](C#N)C(=O)O
inactive: Potency [1] > 11.4 µM | activity change, negative = inhibition [2] 1.46% | activity change, negative = inhibition [3] 5.02% | activity, negative = inhibition [4] 5.11% | Potency [5] > 46 µM | Potency [6] > 9.22 µM | Potency [7] | Potency [8]

Cc1cc2ncn(CC(=O)O)c2cc1C
inactive: Potency [1] > 11.4 µM | activity change, negative = inhibition [2] -4.54% | activity change, negative = inhibition [3] 1.45% | activity, negative = inhibition [4] 8.76% | Potency [5] > 46 µM | Potency [6] > 9.22 µM | Potency [7] | Potency [8]

C[N+]1(CCN=C=NC2CCCCC2)CCOCC1
inactive: Potency [1] > 11.4 µM | activity change, negative = inhibition [2] 9.01% | activity change, negative = inhibition [3] -4.19% | activity, negative = inhibition [4] -0.107% | Potency [5] > 46 µM | Potency [6] > 9.22 µM | Potency [7] | Potency [8]

CC1(C)CC(Nc2ccc(Nc3ccccc3)cc2)CC(C)(C)N1
inactive: Potency [1] > 11.4 µM | activity change, negative = inhibition [2] -24.4% | activity change, negative = inhibition [3] 6.65% | activity, negative = inhibition [4] -6.18% | Potency [5] > 46 µM | Potency [6] > 9.22 µM | Potency [7] | Potency [8]

O=C(O)/C(Cc1ccc([N+](=O)[O-])cc1)=N/O
inactive: Potency [1] > 11.4 µM | activity change, negative = inhibition [2] 3.45% | activity change, negative = inhibition [3] -0.295% | activity, negative = inhibition [4] 7.71% | Potency [5] > 46 µM | Potency [6] > 9.22 µM | Potency [7] | Potency [8]

O=C(C[C@@H](C(=O)O)N1CCOCC1)c1ccccc1
inactive: Potency [1] > 11.4 µM | activity change, negative = inhibition [2] 8.49% | activity change, negative = inhibition [3] -28.5% | activity, negative = inhibition [4] -2.89% | Potency [5] > 46 µM | Potency [6] > 9.22 µM | Potency [7] | Potency [8]

O=C1OC(c2ccc(O)c(-c3ccccc3)c2)(c2ccc(O)c(-c3ccccc3)c2)c2c(Cl)c(Cl)c(Cl)c(Cl)c21
inactive: Potency [1] > 11.4 µM | activity change, negative = inhibition [2] 10.7% | activity change, negative = inhibition [3] 19.3% | activity, negative = inhibition [4] 5.56% | Potency [5] > 46 µM | Potency [6] > 9.22 µM | Potency [7] | Potency [8]
